Here are results for 26 molecules from PubChem BioAssay (NCATS).

Results filed as inconclusive are left out. Values without a mark were called inactive. Activity calls are given as the source filed them. Calls come from the whole dose curve; as a rule, active = well fitted inhibition curve with a large enough effect; inconclusive = small, poorly fitted or top-dose-only effect; inactive = no such curve, though single readings can be large or run the other way.

For experiment [1], the system named is Zika virus NS2B-NS3 protease (unlinked complex). Put plainly: Primary screen GU Rhodamine qHTS for Zika virus inhibitors: Unlinked NS2B-NS3 protease assay (AID 1347159). Note: nearly all actives have a fitted effect of over 60% in size. In a few lines:
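Unlinked NS2B/NS3, 25 nM; Rhod110 peptide, 1.5 microM; compounds, up to 114 microM. Reaction run 15 min at RT in 10 mM Tris-HCl pH 8.0, 0.01% Tween 20; kinetic fluorescence change fitted with a 4-parameter Hill model.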

Experiment [2] concerns Zika virus NS2B-NS3 protease (linked construct). The experiment in a line: Primary screen NINDS Rhodamine qHTS for Zika virus inhibitors (AID 1347160). Note: nearly all actives have a fitted effect of over 55% in size. In outline: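 Single-chain NS2B-NS3 protease, 25 nM, pH 8.0; compounds preincubated 15 min. Activity: Rhodamine110 release from 1.5 microM substrate over 15 min, room temperature, data fitted to 4-parameter Hill.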
(In general: Quantitative high-throughput screening tests each substance at several concentrations.)
% is set by controls: 0 for no effect and ±100 for the full control effect.

As to `COc1cc2c(NC3CCN(CC4CCCCC4)CC3)nc(N3CCCN(C(C)C)CC3)nc2cc1OCCCN1CCCCC1`, the Potency result in experiment [1] and in experiment [2] was “inactive” in each case.
For `C[C@@H]1CCC2C(C)(C)[C@H](O)CC[C@]2(C)[C@@]12Cc1c(O)cc3c(c1O2)CNC3=O` (some centres not stated), the Potency result in experiment [1] and in experiment [2] was “inactive” throughout.
As for `CC(C)C(CO)Nc1nc(Nc2cc(N)cc(Cl)c2)c2ncn(C(C)C)c2n1` (configuration not stated), the Potency entry in experiment [1] and in experiment [2] was “inactive” each time.
With `CC1OC(OC2C(CO)OC(OCC3OC(OC(=O)C45CCC(C)(C)CC4C4=CCC6C7(C)CCC(OC8OC(CO)C(O)C(OC9OC(CO)C(O)C(O)C9O)C8O)C(C)(C)C7CCC6(C)C4(C)CC5)C(O)C(O)C3O)C(O)C2O)C(O)C(O)C1OC1OC(CO)C(O)C(O)C1O` (configuration not stated), in experiment [1], the activity change, negative = inhibition was 10.6% [at 19.1 µM]. Further, in experiment [2], the outcome was “inactive [at 10.7 µM]”.
In the case of `C=CC(=O)Nc1cccc(CN2C(=O)N(c3c(Cl)c(OC)cc(OC)c3Cl)Cc3cnc(NCCCCN(CC)CC)nc32)c1`, the Potency result in experiment [1] and in experiment [2] was “inactive” throughout.
With `C=C[C@]1(C)C[C@H](O)[C@@H]2[C@H](OC(=O)[C@@H]2C)C1/C(C)=C/O[C@@H]1O[C@H](CO)[C@@H](O)[C@H](O)[C@H]1O` (some centres not stated), the Potency result in experiment [1] and in experiment [2] was “inactive” in each case.
In the case of `COc1cc2ncnc(N3CCC(Oc4cnc5ccccc5n4)C3)c2cc1OC` (configuration not stated), the Potency result in experiment [1] and in experiment [2] was “inactive” throughout.
`CCN(Cc1cccnc1)C(=O)CN(c1ccc(OC)nc1)S(=O)(=O)c1ccccc1C`: the Potency entry in experiment [1] and in experiment [2] was “inactive” each time.
Regarding `CC(C)=CCC[C@](C)(O[C@@H]1O[C@H](CO)[C@@H](O)[C@H](O)[C@H]1O)[C@H]1CC[C@]2(C)[C@@H]1[C@H](O)CC1[C@@]3(C)CC[C@H](O)C(C)(C)C3[C@@H](O[C@@H]3O[C@H](CO)[C@@H](O)[C@H](O)[C@H]3O)C[C@]12C` (some centres not stated), the Potency entry in experiment [1] and in experiment [2] was “inactive” throughout.
In the case of `CC1(C)CC[C@]2(C(=O)O[C@@H]3O[C@H](CO[C@@H]4O[C@H](CO)[C@@H](O)[C@H](O)[C@H]4O[C@@H]4O[C@H](CO)[C@H](O)[C@H](O)[C@H]4O)[C@@H](O)[C@H](O[C@@H]4O[C@H](CO)[C@@H](O)[C@H](O)[C@H]4O)[C@H]3O)CC[C@]3(C)C(=CCC4[C@@]5(C)CC[C@H](O[C@@H]6OC[C@@H](O)[C@H](O)[C@H]6O)[C@@](C)(C(=O)O)C5CC[C@]43C)[C@@H]2C1` (some centres not stated), the activity change, negative = inhibition in experiment [1] was 20.2% [at 19.1 µM]; in experiment [2] it was -4.93% [at 10.7 µM].
For `Oc1ccc2nc(CN3CCC(Cc4ccccc4F)CC3)[nH]c2c1`, the Potency entry in experiment [1] and in experiment [2] was “inactive” in each case.
Consider `C[C@]1(CO)CCC[C@]2(C)C3=C(CCC12)COC3` (some centres not stated), for which the Potency result in experiment [1] and in experiment [2] was “inactive” each time.
With `COC(=O)N[C@H](C(=O)N1[C@@H]2CC[C@@H](C2)[C@H]1c1nc2ccc(-c3ccc4c(c3)C(F)(F)c3cc(-c5cnc([C@@H]6CCC7(CC7)N6C(=O)[C@@H](NC(=O)OC)C(C)C)[nH]5)ccc3-4)cc2[nH]1)C(C)C`, the Potency result in experiment [1] and in experiment [2] was “inactive” throughout.
In the case of `CC1(C)CC2C(C1)C(C)(O)C13CC1(COC3=O)C2O` (configuration not stated), the Potency result in experiment [1] and in experiment [2] was “inactive” each time.
For `C[C@@H]1O[C@@H](O[C@H]2[C@H](O[C@H]3[C@H](O[C@H]4CC[C@@]5(C)C(CC[C@]6(C)C5CC=C5[C@@H]7CC(C)(C)CC[C@]7(C(=O)O[C@@H]7O[C@H](CO)[C@@H](O[C@@H]8O[C@@H](C)[C@H](O)[C@@H](O)[C@H]8O)[C@H](O)[C@H]7O)CC[C@]56C)C4(C)C)OC[C@H](O)[C@@H]3O)O[C@H](CO)[C@@H](O)[C@@H]2O)[C@H](O)[C@H](O)[C@H]1O` (some centres not stated), the results for the activity change, negative = inhibition in experiment [1] and in experiment [2] were 6.71% [at 19.1 µM] and 35.2% [at 10.7 µM], respectively.
In the case of `COc1ccc(C2(O)CCC(N3CC[C@@H](NC(=O)CNC(=O)c4cccc(C(F)(F)F)c4)C3)CC2)cn1` (some centres not stated), the Potency result in experiment [1] and in experiment [2] was “inactive” each time.
Consider `Cc1c(CN2CCN(C(=O)C(C)O)CC2)sc2c(N3CCOCC3)nc(-c3cnc(N)nc3)nc12` (configuration not stated), for which the Potency entry in experiment [1] and in experiment [2] was “inactive” throughout.
In the case of `COc1c2c(c(C)c3c1C(=O)OC3)OC1(C)CC(O)C34OC(OC)(OC3(C)C)C(O)CC4(C)C1C2` (configuration not stated), the Potency result in experiment [1] and in experiment [2] was “inactive” in each case.
Regarding `C/C1=C\CC[C@H](C)CCO[C@@H]2O[C@H](CO[C@@H]3OC[C@](O)(COC1=O)[C@H]3O)[C@@H](O)[C@H](O)[C@H]2O`, the Potency entry in experiment [1] and in experiment [2] was “inactive” in each case.
On to `O=C(OC1C=C(CO)C2C(OC3OC(CO)C(O)C(O)C3O)OC=CC12)c1ccc(O)cc1` (configuration not stated), for which the Potency result in experiment [1] and in experiment [2] was “inactive” each time.
On to `CCCC(=O)O[C@@H]1[C@@H]2[C@@H](OC(C)=O)[C@]3(C)C(=O)[C@H]4[C@@H](OC(C)=O)C(C)(C)C[C@H]4[C@]3(C)C(=O)[C@@]2(OC(C)=O)C[C@@H]1C`, for which the Potency entry in experiment [1] and in experiment [2] was “inactive” throughout.
For `COC1=CC(=O)CC(C)C12Oc1cc(OC)cc(O)c1C2=O` (configuration not stated), the Potency entry in experiment [1] and in experiment [2] was “inactive” in each case.
As for `C[C@@H]1O[C@@H](O[C@@H]2[C@@H](O)[C@H](O[C@H]3[C@H](O[C@H]4CC[C@@]5(C)C(CC[C@]6(C)C5CC=C5[C@@H]7CC(C)(C)CC[C@]7(C(=O)O[C@@H]7O[C@H](CO)[C@@H](O)[C@H](O)[C@H]7O[C@@H]7O[C@@H](C)[C@H](O[C@@H]8O[C@@H](C)[C@H](O)[C@@H](O)[C@H]8O)[C@@H](O)[C@H]7O)CC[C@]56C)[C@@]4(C)CO)O[C@H](C(=O)O)[C@@H](O)[C@@H]3O)O[C@H](CO)[C@H]2O)[C@H](O)[C@H](O)[C@H]1O` (some centres not stated), the activity change, negative = inhibition was 22.9% [at 19.1 µM] in experiment [1] and 3.12% [at 10.7 µM] in experiment [2].
With `Cc1cnc(Nc2ccc(F)cc2Cl)nc1-c1c[nH]c(C(=O)NC(CO)c2cccc(Cl)c2)c1` (configuration not stated), the Potency result in experiment [1] and in experiment [2] was “inactive” each time.
As for `C=C(CCC1=C(C)[C@H]2[C@H](CC3[C@@H]4CC=C5C[C@@H](O)C[C@@H](O)[C@]5(C)C4[C@H](O)C[C@@]32C)O1)CO[C@@H]1O[C@H](CO)[C@@H](O)[C@H](O)[C@H]1O` (some centres not stated), the Potency entry in experiment [1] and in experiment [2] was “inactive” in each case.
`CC(CO)C1CCC2(C)CC3C(CO)CC(O)C3C(C)(O)C/C=C/12` (configuration not stated): the Potency result in experiment [1] and in experiment [2] was “inactive” in each case.
